In paper PMC7826789 (International Journal of Molecular Sciences, 2021):

Each compound was assayed on RIPK1.
For CN1C(=O)[C@@H](NC(=O)c2cc(Cc3ccccc3)on2)COc2ccccc21 [GSK481], the Kinases covered was “RIPK1”.
Cn1cc(-c2ccc3c(c2)CCN3C(=O)Cc2cccc(C(F)(F)F)c2)c2c(N)ncnc21 [GSK2606414] was tested, and the Kinases covered was “RIPK1”.
With Cc1cccc(CC(=O)N2CCc3c2ccc(-c2cn(C)c4ncnc(N)c24)c3F)n1 [GSK2656157] the Kinases covered was “RIPK1”.

Each compound was assayed on RIPK2.
In the case of COc1cc(-c2cncc(-c3cnn(C4CCNCC4)c3)c2)cc(OC)c1OC [K05908], the Kinases covered was “RIPK2”.
With CC(C)(C)S(=O)(=O)c1ccc2nccc(Nc3n[nH]c4ccc(F)cc34)c2c1 [GSK583] the Kinases covered was “RIPK2”.
CN(C)CCOc1ccc(-c2nc(-c3ccc4c(c3)CC/C4=N\O)c(-c3ccncc3)[nH]2)cc1 [SB-590885] was tested, and the Kinases covered was “RIPK2”.

The compounds below were run on RIPK3.
With Cc1cc(-c2cnc(N)c3c(-c4ccc5scnc5c4)csc23)n(C)n1 [GSK843] the Kinases covered was “RIPK3”.
For CC(C)S(=O)(=O)c1ccc2nccc(Nc3ccc4scnc4c3)c2c1 [GSK872], the Kinases covered was “RIPK3”.
For CNC(=O)c1ccc2c(c1)ncn2-c1ccc(CC(=O)OC(C)(C)C)cc1 [GSK840], the Kinases covered was “RIPK3”.

These compounds were tested on RPS6KA6.
With C[C@@H]1CCNC(=O)c2cc3ccc(C(=O)Nc4nc5ccccc5n4CCCN(C)C)cc3n21 [BI00645435] the Kinases covered was “RPS6KA6”.
Nc1nc(-c2ccccc2F)c(-c2ccnc3ccccc23)s1 [GW560459] was tested, and the Kinases covered was “RPS6KA6”.
In the case of Nc1nc(-c2cccc(Cl)c2)c(-c2ccc3ncccc3n2)s1 [GW780159X], the Kinases covered was “RPS6KA6”.
For Fc1ccc(-c2nn3ccccc3c2-c2ccncc2)cc1 [GW434756X], the Kinases covered was “RPS6KA6”.
